Among the data in PubChem BioAssay AID493170 (National Center for Advancing Translational Sciences (NCATS), 2011) are Potency values, retold here.

Results filed as inconclusive are left out. Where a call stands in place of a potency, no number is given. Activity calls are given as the source filed them. The call rests on the fitted dose curve; in most records, active means well fitted inhibition curve with a large enough effect; inconclusive means small, poorly fitted or top-dose-only effect, or effect the other way; inactive means flat fitted curve, though single readings scatter.
Potency means the concentration at half of the fitted maximal effect.

The target in the experiment is Ubiquitin carboxyl-terminal hydrolase 2 (Homo sapiens) (UniProt O75604). The experiment can be described thus: Ub-rhodamine 110 based assay for inhibitors Ubiquitin-specific Protease USP2a. Further: nearly all actives have a fitted effect of over 50% in size. As to conditions: USP2a Ub-rhodamine110 cleavage, fluorescence; series mostly up to 38.3 µM. The essentials: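 Kinetic fluorescence (485/531 nm) read each minute over 7 min after adding Ub-Rhod110 (150 nM final) to USP2a (5 nM final). The enzyme had 30 min RT exposure to compounds beforehand in Tris pH 8.0 buffer with CaCl2, CHAPS and beta-ME.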
Chain of Ubiquitin carboxyl-terminal hydrolase 2 (Homo sapiens) (O75604 whole entry, looked up): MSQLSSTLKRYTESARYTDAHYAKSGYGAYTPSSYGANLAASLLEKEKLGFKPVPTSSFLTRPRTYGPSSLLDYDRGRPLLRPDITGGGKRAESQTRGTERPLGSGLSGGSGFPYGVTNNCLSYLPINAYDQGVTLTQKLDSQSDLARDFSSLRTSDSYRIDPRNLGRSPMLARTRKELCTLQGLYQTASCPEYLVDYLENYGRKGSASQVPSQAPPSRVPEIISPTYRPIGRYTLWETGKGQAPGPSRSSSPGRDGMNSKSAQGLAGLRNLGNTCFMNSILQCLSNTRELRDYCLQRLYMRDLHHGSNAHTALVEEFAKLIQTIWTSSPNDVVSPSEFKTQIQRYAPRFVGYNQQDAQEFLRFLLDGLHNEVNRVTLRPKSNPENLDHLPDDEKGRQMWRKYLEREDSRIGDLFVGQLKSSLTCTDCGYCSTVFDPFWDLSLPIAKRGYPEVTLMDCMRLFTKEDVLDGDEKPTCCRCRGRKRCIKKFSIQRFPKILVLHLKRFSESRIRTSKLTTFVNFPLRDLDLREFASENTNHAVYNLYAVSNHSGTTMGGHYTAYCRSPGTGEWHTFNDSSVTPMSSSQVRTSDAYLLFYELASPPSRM
Regarding `CCCn1c(N2CCN(Cc3cccc(C)c3)CC2)nc2c1c(=O)[nH]c(=O)n2C`, the Potency result is “inactive”.

Regarding `c1ccc(CN2CCN(CCOCCOc3cccc4ccccc34)CC2)cc1`, the Potency result is “inactive”.

For `CCN1C(=O)C(NC(C)=O)c2cc(OC)ccc21` (stereo not given), the Potency entry is “inactive”.

Consider `COc1cccc(OC)c1-c1nn2c(-c3cc(-c4ccccc4)n[nH]3)nnc2s1`, for which the Potency is 6.31 µM (active).

For the compound `CCC(C(=O)Nc1nnc(-c2ccco2)s1)c1ccccc1` (stereo not given), the Potency result was “inactive”.

For `N#Cc1cc(Sc2ccccn2)c(Sc2ccccn2)cc1C#N`, the Potency result is “inactive”.

Take `Cc1ccc(-c2ccc(CCC(=O)O)n2NC(=O)c2cccs2)cc1`: the Potency result was “inactive”.

Consider `Cc1cc(=O)oc(C)c1C(=O)NCCc1ccccc1`, for which the Potency result was “inactive”.

Consider `O=C(CN1CCOCC1)Nc1ccc(C2CCCCC2)cc1`, for which the Potency result is “inactive”.

In the case of `Cc1ccc(SCC(=O)NCC(C)C)cc1`, the Potency entry was “inactive”.

Regarding `N#C/C(=C\c1ccc(O)c(O)c1)C(=O)Nc1cccc2ncccc12`, the Potency is 2.24 µM (active).

For `COCCNCC(=O)N1CCCCCC1`, the Potency entry is “inactive”.

In the case of `O=C(CCc1nc(-c2ccccc2F)no1)NC1CCCCCC1`, the Potency entry was “inactive”.

As for `C=CCn1c(O)c(C(CC)=NCCN2CCOCC2)c(=O)[nH]c1=O`, the Potency result was “inactive”.

Consider `Cc1ccc(NC(=O)CCC(=O)OC(C)C(=O)c2ccccc2)cc1` (stereo not given), for which the Potency result was “inactive”.

As for `CCCn1c(C)cc(C)c(C#N)c1=O`, the Potency entry was “inactive”.

As for `O=C(NN1C(=O)/C(=C/C=C/c2ccco2)SC1=S)c1ccncc1`, the Potency is 10 µM (active).

For `CCCCCCCCCCOC(=O)Cn1c(COc2ccccc2)[n+](C)c2ccccc21`, the Potency result was “inactive”.

For `CC(C)(C)CC(C)(C)NCC(=O)Nc1c2c(nc3ccccc13)CCC2`, the Potency entry is “inactive”.

Consider `CC1(C)CC(=O)C2=C(C1)N(Cc1ccco1)C(=O)NC2(C(F)(F)F)C(F)(F)F`, for which the Potency result is “inactive”.

On to `CCNc1sc(C(=O)c2cccs2)c(N)c1-c1nc2ccccc2s1`, for which the Potency entry was “inactive”.

Turning to `CCCSCCCNC(=O)CC1Oc2ccccc2NC1=O` (stereo not given), the Potency result was “inactive”.

For `CC(=O)c1c(N2CCCC2)[nH]c(-c2ccccc2)nc1=S`, the Potency result is “inactive”.

For `COc1ccc(Cc2nnc(NC(=O)Cc3cccs3)s2)cc1`, the Potency was 1.41 µM (active).

For the compound `COc1cc2cc(CN(CCN3CCCC3)C(=O)Nc3ccc(F)cc3)c(=O)[nH]c2cc1OC`, the Potency result was “inactive”.

Take `CCCCCc1ccc(OCCOCCn2c[n+](C)c3ccccc32)c(CCCCC)c1`: the Potency result was “inactive”.

With `CC1=NN(c2ccc(C)cc2)C(=O)/C1=C/c1ccc(-c2cc([N+](=O)[O-])ccc2O)o1`, the Potency was 10 µM (active).

As to `Nc1cc(=O)[nH]c(SCc2cccc(Cl)c2)n1`, the Potency entry was “inactive”.

In the case of `O=C(CN1C(=O)/C(=C2\SC(=S)N(CCS(=O)(=O)O)C2=O)c2ccccc21)Nc1cccc(Br)c1`, the Potency is 5.62 µM (active).

Take `CC(=O)OCC(=O)Nc1ccc(Cl)cc1Cl`: the Potency result is “inactive”.

For `O=C(Nc1ccccc1)c1cc(Cl)nc2ccccc12`, the Potency result was “inactive”.

As to `O=C(Nc1nnc(SCC(=O)N2CCCC2)s1)C1CC(=O)N(c2ccc(F)cc2)C1` (stereo not given), the Potency is 11.2 µM (active).

For `Cc1c2c(=O)n(-c3nc4ccccc4s3)nc-2cc(O)n1Cc1ccccc1`, the Potency is 6.31 µM (active).

For `Cc1ccc(C(=O)COC(=O)CNC(=O)CN2C(=O)c3ccccc3C2=O)cc1`, the Potency entry was “inactive”.

In the case of `CC(C)(C)[C@H]1COC(=O)[C@@H](Cc2ccc(F)cc2)C/C=C\C[C@@H](CC(=O)N[C@@H](CO)Cc2ccccc2)C(=O)N1`, the Potency result was “inactive”.

As to `O=C(Cc1cc(=O)[nH]c(=O)[nH]1)NCC1CCCO1` (stereo not given), the Potency entry was “inactive”.

As for `COc1cc(-c2nc(-c3ccc4c(c3)-c3ccccc3S4(=O)=O)c(-c3ccccc3)[nH]2)cc(OC)c1O`, the Potency result was “inactive”.

For `COc1cccc(C(=O)NC(C)c2ccc(-c3ccccc3)cc2)c1OC` (stereo not given), the Potency result is “inactive”.

With `Cc1ccc(N2CN=c3s/c(=C\c4cccnc4)c(=O)n3C2)cc1`, the Potency result was “inactive”.

For the compound `O=C(CSc1nc(O)cc(=O)n1-c1ccccc1)NC1CCCCC1`, the Potency result was “inactive”.
